Records with an inconclusive call do not appear. Activity calls are given as the source filed them. Unless noted, calls follow the shape of the dose curve; as a rule, active = well fitted curve in the direction sought with a large enough effect in the repeat runs; inconclusive = weak or mixed curves; inactive = no such curve, though single readings can be large; an effect the other way counts as inactive or inconclusive.
Legend:
[1] = target: Progesterone receptor (Homo sapiens) (UniProt P06401); assay: qHTS assay to identify small molecule agonists of the progesterone receptor (PR) signaling pathway (AID 1346784; calls by dose curve; also: nearly all actives have a fitted effect of over 30% in size; also: potency is read from the fitted curve at half-maximal effect)
Method in brief: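 HEK 293T PR-UAS-bla reporter cells, 2% charcoal-stripped FBS; 6 hr settle at 37C/5% CO2, compound (DMSO) 16 hr, LiveBLAzer B/G FRET substrate 2 hr RT, fluorescence intensity read.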

[2] = qHTS assay to identify small molecule agonists of the progesterone receptor (PR) signaling pathway - cell viability counter screen (AID 1346799; calls by dose curve; also: nearly all actives have a fitted effect of over 45% in size; also: potency is read from the fitted curve at half-maximal effect)
Method in brief: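 HEK293T PR-UAS-bla, 3,000 cells/well, 2% charcoal-stripped FBS; 6 h settle, compound 16 h at 37C/5% CO2; LiveBLAzer 2 h RT, then CellTiter-Glo 30 min RT, luminescence read.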

[3] = qHTS assay to identify small molecule antagonists of the TGF-beta/Smad signaling pathway - cell viability counter screen (AID 1346824); also: nearly all actives have a fitted effect of over 50% in size
Method in brief: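 Cytotoxicity counter-screen run in the same wells as the beta-lactamase Smad reporter read: CellTiter-Glo luminescence after 30 min at room temperature. HEK 293T SBE-bla cells had 5 hr compound exposure at 37 C with TGF-beta1 (0.25 ng/mL stock).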

[4] = qHTS assay to identify small molecule agonists of the TGF-beta/Smad signaling pathway (AID 1346859; active = well fitted activation curve with a large enough effect in the signal ratio in the repeat runs, not every such curve was filed as active; the % refers to the signal ratio; also: series mostly up to about 77 µM)
Method in brief: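 Read-out: fluorescence at 460 and 530 nm (405 nm excitation) after a 2 hr room-temperature incubation with beta-lactamase FRET substrate. SBE-bla HEK 293T cells had been treated with test compounds for 5 hr at 37 C.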

[5] = target: Thyrotropin-releasing hormone receptor (Homo sapiens) (UniProt P34981); assay: qHTS assay to identify small molecule antagonists of the thyrotropin-releasing hormone receptor (TRHR) signaling pathway (AID 1346877; active = well fitted inhibition curve with a large enough effect in the repeat runs, not every such curve was filed as active; also: series mostly up to about 51 µM)
Method in brief: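 Following an 18 h incubation at 37 °C and a 2 h calcium dye load, TRHR-HEK293 cells were exposed to compound (5 min, room temperature) and challenged with TRH, 1 nM final.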

[6] = target: Thyrotropin-releasing hormone receptor (Homo sapiens) (UniProt P34981); assay: qHTS assay to identify small molecule agonists of the thyrotropin-releasing hormone receptor (TRHR) signaling pathway (AID 1346891; calls by dose curve;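 also: HEK293 cells expressing TRHR with calcium dye readout; series mostly up to about 58 µM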)
Method in brief: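 HEK293/TRHR cells, 1500 per well, 18 h 37 °C; Ca dye 2 h 37 °C; pin-tool compound addition (agonist mode); kinetic fluorescence 3 min, 1 s reads; 15 concentrations, triplicate.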

[7] = qHTS assay to identify small molecule agonists of the TGF-beta/Smad signaling pathway - cell viability counter screen (AID 1346829); also: top concentration of the series differs between compounds; nearly all actives have a fitted effect of over 45% in size
Method in brief: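 Same-well cytotoxicity: CellTiter-Glo added after the 2 hr room-temperature beta-lactamase substrate step, luminescence measured 30 min later; cells had 5 hr of compound at 37 C.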

[8] = qHTS assay to identify small molecule antagonists of the progesterone receptor (PR) signaling pathway - cell viability counter screen (AID 1346798); also: series mostly up to about 92 µM; nearly all actives have a fitted effect of over 50% in size
Method in brief: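 Luminescence readout (CellTiter-Glo, 30 min, RT) of viability in PR-UAS-bla HEK293T cells exposed to compound and R5020 agonist for 16 hr at 37C, 5% CO2; run in the same wells as the beta-lactamase reporter read.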

[9] = target: Progesterone receptor (Homo sapiens) (UniProt P06401); assay: qHTS assay to identify small molecule antagonists of the progesterone receptor (PR) signaling pathway (AID 1346795; active = well fitted inhibition curve with a large enough effect in the signal ratio in the repeat runs, not every such curve was filed as active; the % refers to the signal ratio)
Method in brief: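 Beta-lactamase reporter, HEK293T PR-UAS-bla line; 2% charcoal-stripped FBS; 6 hr pre-incubation, 37C/5% CO2. Compound + R5020 1 nM final, 16 hr. LiveBLAzer B/G FRET substrate, 2 hr RT; fluorescence intensity read.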
% is scaled to controls: 0 for no effect and ±100 for the full control effect.

Progesterone receptor (Homo sapiens), sequence (P06401 whole entry, looked up): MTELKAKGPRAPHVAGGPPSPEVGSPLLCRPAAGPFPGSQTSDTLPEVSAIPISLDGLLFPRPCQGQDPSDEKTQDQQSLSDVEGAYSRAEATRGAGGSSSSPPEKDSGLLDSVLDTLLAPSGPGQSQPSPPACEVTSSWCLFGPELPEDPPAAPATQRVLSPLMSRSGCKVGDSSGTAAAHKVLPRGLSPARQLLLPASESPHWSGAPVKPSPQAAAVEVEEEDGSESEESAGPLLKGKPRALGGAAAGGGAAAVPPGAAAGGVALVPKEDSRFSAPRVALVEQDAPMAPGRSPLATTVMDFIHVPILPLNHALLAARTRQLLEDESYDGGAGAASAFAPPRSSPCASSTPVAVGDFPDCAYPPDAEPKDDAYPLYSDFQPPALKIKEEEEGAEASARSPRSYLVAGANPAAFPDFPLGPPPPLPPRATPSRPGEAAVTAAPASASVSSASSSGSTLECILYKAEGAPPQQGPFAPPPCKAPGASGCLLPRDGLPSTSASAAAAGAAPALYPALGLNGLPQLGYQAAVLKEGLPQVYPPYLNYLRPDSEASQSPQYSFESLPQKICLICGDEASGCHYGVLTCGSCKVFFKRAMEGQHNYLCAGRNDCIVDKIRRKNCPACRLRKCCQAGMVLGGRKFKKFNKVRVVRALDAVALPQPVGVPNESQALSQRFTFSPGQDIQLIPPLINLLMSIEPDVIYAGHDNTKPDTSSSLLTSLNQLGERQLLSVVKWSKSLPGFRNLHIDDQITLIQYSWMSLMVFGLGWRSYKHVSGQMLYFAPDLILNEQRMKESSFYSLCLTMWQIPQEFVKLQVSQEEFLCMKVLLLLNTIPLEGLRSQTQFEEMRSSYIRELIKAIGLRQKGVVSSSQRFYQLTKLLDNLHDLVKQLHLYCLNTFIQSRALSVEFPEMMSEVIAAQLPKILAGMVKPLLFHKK
Thyrotropin-releasing hormone receptor (Homo sapiens), sequence (P34981 whole entry, looked up): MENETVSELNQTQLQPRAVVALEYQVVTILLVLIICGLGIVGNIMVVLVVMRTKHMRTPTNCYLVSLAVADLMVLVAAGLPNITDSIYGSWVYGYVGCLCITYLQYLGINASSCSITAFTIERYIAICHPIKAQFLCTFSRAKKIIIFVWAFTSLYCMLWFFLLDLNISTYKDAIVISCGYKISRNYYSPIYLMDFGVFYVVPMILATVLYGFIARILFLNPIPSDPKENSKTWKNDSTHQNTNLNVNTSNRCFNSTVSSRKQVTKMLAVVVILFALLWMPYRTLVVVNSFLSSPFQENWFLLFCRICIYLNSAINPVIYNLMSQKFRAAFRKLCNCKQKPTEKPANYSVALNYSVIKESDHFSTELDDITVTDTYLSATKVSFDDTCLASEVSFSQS

C#CC(C)N(C)C(=O)Nc1ccc(Cl)cc1 (stereo unspecified)
inactive: Potency [1] | Potency [2] | outcome [3] | outcome [4] | outcome [5] | outcome [6]

O=C1c2cccc3c2[C@H](CCC3)CN1[C@@H]1CN2CCC1CC2
inactive: Potency [1] | outcome [3] | outcome [7] | outcome [4] | outcome [5] | outcome [6]
active: Potency [2] 26.6 µM

CCCCCCCCSCC
inactive: Potency [1] | Potency [8] | Potency [2] | outcome [7] | outcome [4] | outcome [5] | outcome [6]

C[C@@H]1O[C@@H](O[C@@H]2[C@@H](O)[C@H](OCCc3ccc(O)c(O)c3)O[C@H](CO[C@@H]3O[C@H](CO)[C@@H](O)[C@H](O)[C@H]3O)[C@H]2OC(=O)/C=C/c2ccc(O)c(O)c2)[C@H](O)[C@H](O)[C@H]1O
inactive: Potency [8] | Potency [2] | outcome [3] | outcome [7] | outcome [4] | outcome [5] | outcome [6]

CCCC/C=C/C=C\C=O
inactive: Potency [9] | Potency [8] | Potency [2] | outcome [3] | outcome [7]

C=C(C)C(=O)OCCNC(C)(C)C
inactive: Potency [1] | outcome [3] | outcome [7] | outcome [4] | outcome [5] | outcome [6]

COc1ccc2c(c1)C(=O)N(CCc1ccc(S(=O)(=O)NC(=O)NC3CCCCC3)cc1)C(=O)C2(C)C
active: Potency [1] 5.96 µM
inactive: Potency [8] | outcome [3] | outcome [7] | outcome [5] | outcome [6]

CC(CN)CC(C)(C)CCN (stereo unspecified)
inactive: Potency [1] | Potency [9] | Potency [8] | outcome [3] | outcome [7] | outcome [4] | outcome [5] | outcome [6]

O=C(NCCc1c[nH]c2ccccc12)c1cccnc1
inactive: Potency [1] | Potency [8] | Potency [2] | outcome [3] | outcome [7] | outcome [4] | outcome [5] | outcome [6]

CC(C)=O
inactive: Potency [1] | Potency [9] | Potency [8] | Potency [2] | outcome [7] | outcome [4] | outcome [5] | outcome [6]

Oc1cn2c(n1)Nc1ccc(Cl)c(Cl)c1C2
inactive: activity change, negative = cytotoxicity [8] 6.36% [at 18.9 µM] | activity change, negative = cytotoxicity [2] 10.9% [at 19 µM] | viability change, negative = cytotoxic [3] 8.57% [at 15.8 µM] | activation [4] -0.288% [at 15.8 µM]

C=C1CC/C=C(\C)CC[C@@H]2[C@@H]1CC2(C)C
inactive: Potency [8] | Potency [2] | outcome [3] | outcome [7] | outcome [4]

COc1cc(C(=S)N2CCOCC2)cc(OC)c1OC
inactive: Potency [9] | Potency [8] | Potency [2] | outcome [3] | outcome [7] | outcome [4] | outcome [5] | outcome [6]

CC(N)C(=O)OC(C)(C)Cc1ccc(Cl)cc1 (stereo unspecified)
inactive: Potency [1] | Potency [9] | outcome [3] | outcome [7] | outcome [4]

CCOC(=O)/C=C/c1ccccc1
inactive: Potency [1] | Potency [9] | Potency [8] | Potency [2] | outcome [7] | outcome [4] | outcome [5] | outcome [6]

C=CCCCCCCCCCCCC
inactive: Potency [8] | Potency [2] | outcome [3] | outcome [7] | outcome [4] | outcome [5] | outcome [6]

CCOC(=O)c1ncn2c1CN(C)C(=O)c1cc(F)ccc1-2
inactive: Potency [9] | Potency [8] | Potency [2] | outcome [3] | outcome [7] | outcome [4]

O=C(CCNNC(=O)c1ccncc1)NCc1ccccc1
inactive: Potency [9] | Potency [8] | Potency [2] | outcome [3] | outcome [7] | outcome [4] | outcome [5] | outcome [6]

CCCC/C=C\CCCCCCCCCC=O
inactive: Potency [8] | Potency [2] | outcome [3] | outcome [7] | outcome [4] | outcome [5] | outcome [6]

CC(CC=O)CCCC(C)(C)O (stereo unspecified)
inactive: Potency [9] | outcome [3] | outcome [7] | outcome [4]

On1nnc2ccccc21
inactive: Potency [1] | Potency [9] | outcome [7] | outcome [4]
active: Potency [2] 1.37 µM

CC(COC(C)(C)C)OCCCO (stereo unspecified)
inactive: Potency [8] | outcome [3] | outcome [7] | outcome [4] | outcome [5] | outcome [6]

CC(C)CC(=O)O
inactive: Potency [1] | Potency [9] | Potency [2] | outcome [3] | outcome [7] | outcome [4] | outcome [5] | outcome [6]

CC(=O)/C=C/C1C(C)=CCC(C)C1(C)C (stereo unspecified)
inactive: Potency [1] | Potency [9] | Potency [2] | outcome [3] | outcome [7] | outcome [4]

CC(C)CCCCOC(=O)c1ccccc1C(=O)OCCCCC(C)C
inactive: Potency [1] | Potency [2] | outcome [3] | outcome [7] | outcome [4] | outcome [5] | outcome [6]

CCCCCOC(=O)CCC
inactive: Potency [1] | Potency [8] | Potency [2] | outcome [3] | outcome [7] | outcome [4]

OCCC(F)(F)C(F)(F)C(F)(F)C(F)(F)C(F)(F)C(F)(F)C(F)(F)C(F)(F)F
inactive: Potency [1] | Potency [9] | Potency [2] | outcome [3] | outcome [7] | outcome [4] | outcome [5] | outcome [6]

CCCCCCOc1ccccc1C(N)=O
inactive: Potency [1] | outcome [3] | outcome [4]

C[C@H](N)[C@H](O)c1cccc(O)c1
inactive: Potency [1] | Potency [8] | Potency [2] | outcome [3] | outcome [4] | outcome [5] | outcome [6]

— PubChem BioAssay (Tox21)
